The campaign covered roughly 310,000 compounds. About 14,000 (4.5%) showed an effect of 50% or more. The effect is printed as a negative number. Many of the other results were omitted from the sample, so strong results are more common in it than they were.
Target: human ether-à-go-go-related gene (hERG) potassium channel (human, UniProt Q12809)
Assay: primary screen, population patch clamp on CHO cells stably expressing hERG; higher = less effect of the substance
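Further: peak tail current of the secondary pulse compared with the same well before compound.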

Chain of human ether-à-go-go-related gene (hERG) potassium channel (Q12809 whole entry, looked up): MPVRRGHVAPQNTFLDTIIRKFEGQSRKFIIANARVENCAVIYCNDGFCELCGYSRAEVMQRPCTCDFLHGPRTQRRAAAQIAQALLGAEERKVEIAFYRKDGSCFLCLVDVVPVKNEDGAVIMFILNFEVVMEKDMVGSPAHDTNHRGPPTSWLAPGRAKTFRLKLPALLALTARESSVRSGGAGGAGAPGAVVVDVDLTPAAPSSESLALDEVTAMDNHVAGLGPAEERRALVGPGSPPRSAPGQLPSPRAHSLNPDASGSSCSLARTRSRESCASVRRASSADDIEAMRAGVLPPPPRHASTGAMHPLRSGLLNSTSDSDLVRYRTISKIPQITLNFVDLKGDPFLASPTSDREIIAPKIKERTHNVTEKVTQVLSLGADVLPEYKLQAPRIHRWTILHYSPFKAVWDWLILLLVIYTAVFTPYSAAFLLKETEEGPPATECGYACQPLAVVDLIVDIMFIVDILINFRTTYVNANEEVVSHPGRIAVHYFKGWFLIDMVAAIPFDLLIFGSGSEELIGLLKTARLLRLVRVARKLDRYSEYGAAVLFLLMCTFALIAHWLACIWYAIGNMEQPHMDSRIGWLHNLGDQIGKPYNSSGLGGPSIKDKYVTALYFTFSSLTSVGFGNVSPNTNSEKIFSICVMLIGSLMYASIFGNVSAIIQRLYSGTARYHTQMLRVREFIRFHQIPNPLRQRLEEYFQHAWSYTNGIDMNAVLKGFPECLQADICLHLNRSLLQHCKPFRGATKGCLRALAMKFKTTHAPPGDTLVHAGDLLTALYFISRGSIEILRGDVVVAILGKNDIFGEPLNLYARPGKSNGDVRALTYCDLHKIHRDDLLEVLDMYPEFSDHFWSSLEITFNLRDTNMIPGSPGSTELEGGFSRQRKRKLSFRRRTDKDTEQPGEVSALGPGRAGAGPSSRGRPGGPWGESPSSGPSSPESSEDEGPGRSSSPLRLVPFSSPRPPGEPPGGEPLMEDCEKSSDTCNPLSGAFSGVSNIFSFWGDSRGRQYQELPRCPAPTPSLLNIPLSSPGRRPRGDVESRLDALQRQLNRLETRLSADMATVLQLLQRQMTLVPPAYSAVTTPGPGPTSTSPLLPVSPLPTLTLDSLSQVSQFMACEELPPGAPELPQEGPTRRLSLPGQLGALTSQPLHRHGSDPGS

Row | Compound | hERG current change (%, negative = inhibition) at 10uM
1 | COC(=O)COc1coc(CN2CCN(c3cccc(Cl)c3)CC2)cc1=O | -11.4%
2 | Nc1ccccc1SCC(=O)Nc1ccc2c(c1)OCCO2 | 3.12%
3 | CCOc1ccccc1N1CCN(C(=O)c2ccccc2)CC1 | 11%
4 | CCCCn1c(SCc2ncc(-c3ccccc3)o2)nc2cc(S(N)(=O)=O)ccc21 | -50.5%
5 | CCN1/C(=C2\SC(=S)N(Cc3ccccc3)C2=O)Sc2ccccc21 | 13.6%
6 | COCC(C)N1CCC(Oc2cccc(C(=O)NCCc3ccccc3)c2)CC1 (stereo not shown) | -66.3%
7 | CCn1cc2nc(SCC(=O)Nc3ccccc3F)n(Cc3ccccc3)c(=O)c2n1 | -70.6%
8 | CCCCCn1c(CN2CCN(CCO)CC2)nc2c1c(=O)n(C)c(=O)n2C | -17.9%
9 | Cc1ccc(C)c(S(=O)(=O)N/N=C/c2cccnc2)c1 | 7.65%
10 | Cc1ccc(S(=O)(=O)NCCC(=O)NCc2ccccn2)cc1 | 11.1%
11 | O=C(O)/C(=C\c1cccc(C(F)(F)F)c1)c1ccc(S(=O)(=O)N2CCCC2)s1 | 5.74%
12 | O=C(CN(Cc1ccccc1)C(=O)c1csnn1)NCCc1ccccc1 | -18.9%
13 | CC1=NC(Nc2nc(C)c3ccccc3n2)=NC(C)(C)C1 | -69.4%
14 | CCN1CCN(c2ccc(S(=O)(=O)N3CCCCC3)cc2NC(=O)c2cccc(NC(C)=O)c2)CC1 | -71.3%
15 | COc1ccc(-c2ccc(=O)n(CC(=O)Nc3nnc(C(C)C)s3)n2)cc1OC | 11.9%
16 | CCS(=O)(=O)c1nc(S(=O)(=O)c2ccc(C)cc2)c(NCCCn2ccnc2)s1 | -26.5%
17 | CCN1CCN(CC(O)COc2ccc(Cl)cc2)CC1.Cl (stereo not shown) | -36.2%
18 | Cl.OC(COc1cccc(OCC(O)CN2CCOCC2)c1)CN1CCOCC1 (stereo not shown) | 7.41%
19 | CCC1=C(C)CN(C(=O)NCCc2ccc(S(=O)(=O)NC(=O)NC3CCC(C)CC3)cc2)C1=O (stereo not shown) | -13.5%
20 | CN(C)S(=O)(=O)c1ccc(Cl)c(NC(=O)COC(=O)C2CCCO2)c1 (stereo not shown) | 5.01%
21 | Cc1cc([N+](=O)[O-])cc(C)c1OCC(=O)N/N=C/c1ccc(OC(=O)c2ccccc2Br)cc1 | 4.23%
22 | CCn1cc2nc(SCC(=O)Nc3ccc(OC)cc3OC)n(Cc3ccc(OC)cc3)c(=O)c2n1 | 1.42%
23 | CN1CCN(CCCCC(=O)c2ccccc2)CC1.Cl | -0.477%
24 | CCOC(=O)CSc1nc2cc(C(=O)NCC3CCCO3)ccc2c(=O)n1Cc1ccco1 (stereo not shown) | -39.3%

Row | Compound | hERG current change (%, negative = inhibition) at 10uM
25 | CCc1nc(NCc2ccccc2)c(C#N)c2c1CCCC2 | 23.3%
26 | Cc1cc(C)c(C(=O)COC(=O)c2cc([N+](=O)[O-])ccc2N2CCOCC2)cc1C | -4.07%
27 | CC(CCc1ccccc1)NC(=O)Cc1ccc(Br)cc1 (stereo not shown) | 8.87%
28 | Cn1c(N2CCN(C(=O)NC34CC5CC(CC(C5)C3)C4)CC2)nc2ccccc21 | 23.2%
29 | C#Cc1ccc(CN2CCN(Cc3ccsc3)C(CCO)C2)cc1 (stereo not shown) | -34.6%
30 | CC(=O)c1c(O)cc(=O)oc1-c1ccc(C)cc1 | 16.7%
31 | S=C(NCCN1CCOCC1)N1CCN(c2cccc(Cl)c2)CC1 | -16%
32 | O=C(C1CCN(Cc2ccc(F)cc2)CC1)N1CCN(C/C=C/c2ccccc2)CC1.O=C(O)C(=O)O | -63.6%
33 | CC(CCN1CCN=C1Nc1ccccc1)c1ccccc1 (stereo not shown) | -33.8%
34 | O=C(c1ccc(CNS(=O)(=O)c2ccccc2)cc1)N1CCC2(CC1)OCCO2 | -4.16%
35 | CN1/C(=C\C(=S)NC(=O)c2cccc(Br)c2)C(C)(C)c2ccccc21 | -7.85%
36 | O=C(NC1CCCN(c2ccc(C(F)(F)F)cn2)C1)c1ccnc(Cl)c1 (stereo not shown) | -55.5%
37 | CC1CCCCN1Cc1ccc(N)cc1 (stereo not shown) | 12.7%
38 | C=CCc1c(C)nc(C)nc1N/N=C/c1ccccc1 | -19.2%
39 | COc1ccc(/C=C/c2nc(-c3ccccc3O)n[nH]2)cc1OC | 12.1%
40 | COc1ccc(C(=O)NC2CC2)cc1OC1CCN(Cc2ccc(SC)cc2)CC1 | -88.7%
41 | COc1ccc(CC(=O)NCC2CCCN(Cc3cccc(C(F)(F)F)c3)C2)cc1 (stereo not shown) | -28%
42 | O=C(COc1ccc(-n2ccnc2)cc1)Nc1cccc(Cl)c1 | -38.9%
43 | COc1ccc(-n2cccc2/C=C/[N+](=O)[O-])cc1 | -50.4%
44 | CN1CCN(C(c2cccnc2)c2ccc3cccnc3c2O)CC1 (stereo not shown) | -4.29%
45 | Cc1cc(C)nc(SCc2cn3c(C)cccc3n2)n1 | 6.36%
46 | O=C(/C=C/c1ccco1)N1CCN(S(=O)(=O)c2cccs2)CC1 | -7.4%
47 | Nc1nnn(CC(=O)N/N=C/c2cccc(Cl)c2)n1 | 4.76%
48 | COc1ccc(-c2nn3c(C4CCCCC4)nnc3s2)cc1OC | -15.2%

Row | Compound | hERG current change (%, negative = inhibition) at 10uM
49 | O=C(c1ccccc1)N1CCCCC(Sc2nnc3ccccn23)C1=O (stereo not shown) | 5.24%
50 | COc1ccc(C2CC(=O)N(c3ccccc3)C3=C2C(=O)CCC3)cc1 (stereo not shown) | 13.1%
51 | O=C(O)/C=C/C(=O)NC1CC1 | 41.9%
52 | Cc1cccnc1NC(=O)c1ccc(Cl)c(S(=O)(=O)N2CCCCCC2)c1 | -65.5%
53 | COc1ccc(C2C(C(=O)c3sc(C)nc3C)=C(O)C(=O)N2CCN(C)C)cc1 (stereo not shown) | -6.4%
54 | O=C1C=C(c2ccc(-c3ccccc3)cc2)C[C@@H](c2ccc(F)cc2)C1 | 6.67%
55 | COc1cccc2[nH]c3c(N4CCc5ccccc5C4)ncnc3c12 | 4.69%
56 | Cc1ccc(NC(=S)N(CCCN2CCCC2)Cc2cccn2Cc2ccc(Cl)cc2)cc1C | 4.72%
57 | COc1cc(NS(C)(=O)=O)ccc1Nc1c2ccccc2nc2ccccc12.Cl | -67.7%
58 | CC1CCN(Cc2c(C(=O)N/N=C/c3ccc(C(C)C)cc3)nnn2-c2nonc2N)CC1 | 20.2%
59 | Cn1c(SCC(=O)NCc2ccc3c(c2)OCO3)nc2c(c1=O)SCC2 | -21%
60 | CC(=O)Nc1ccccc1C(=O)OCC(=O)c1ccccc1Cl | -12%
61 | O=C(CSc1nnc2n(C3CCCC3)c(=O)c3ccccc3n12)N1CCCCCC1 | -51.1%
62 | COc1ccc(N2CCN(c3cc(C)c4cccc(C)c4n3)CC2)cc1 | 22.7%
63 | O=C1c2ccccc2C(=O)c2c1cccc2N1CCN(C/C=C/c2ccccc2)CC1 | -7.23%
64 | CCCCc1oc2c(c(=O)c1C)C(=O)CC(c1ccccc1)C2 (stereo not shown) | -59.8%
65 | O=C(CN1CCCCCC1)Nc1ccc([N+](=O)[O-])cc1Br | 6.13%
66 | COc1ccccc1NC(=O)c1nnn(CC(=O)Nc2cc(C)cc(C)c2)c1N | 17%
67 | COc1ccc(CNC(=O)CN(Cc2ccccc2Cl)C(=O)c2csnn2)cc1 | -34.8%
68 | Cc1ccc(NC(=O)C(C)Oc2ccccc2)cc1S(=O)(=O)N1CCCCCC1 (stereo not shown) | -7.7%
69 | OCCOCCn1c(CCNc2nc(-c3ccc(Cl)cc3)cs2)nc2cc(Cl)c(Cl)cc21 | 3.83%
70 | O=C(Cn1c(=O)c2cccn2c2cccnc21)N1CCN(c2ccc(Cl)cc2)CC1 | -47%
71 | CCOc1ccc(-n2c(SCC(=O)NC)nnc2-c2ccco2)cc1 | -27.5%
72 | O=C(CCN1CCN(c2ccccc2F)CC1)Nc1ccc2c(c1)OCO2 | -27.6%

Row | Compound | hERG current change (%, negative = inhibition) at 10uM
73 | COc1cc(NC(=O)CSCc2ccc(Cl)cc2)c(C(=O)O)cc1OC | 13.6%
74 | COc1ccc(Nc2nc(NCC3CCCO3)c3ccccc3n2)c(OC)c1.Cl (stereo not shown) | -71.7%
75 | NC(=O)C1(N2CCCCC2)CCN(Cc2ccc(Br)cc2)CC1 | -51%
76 | O=C(CCC1CCN(C(=O)c2ccccc2Cl)CC1)NCc1ccc(F)cc1 | -18.9%
77 | O=C(O)C(=O)O.OC1CCCN(CC(O)COC(c2ccc(F)cc2)c2ccc(F)cc2)C1 (stereo not shown) | -57.6%
78 | COc1cc(CNCCNC(=O)c2nonc2N)ccc1OCc1ccc(Cl)nc1.Cl | -56.4%
79 | Cc1ccc(S(=O)(=O)Nc2nc(CN3CCOCC3)nc3sc(C)c(C)c23)cc1 | -43%
80 | CCCCC1(c2ccc(F)cc2)NC(=O)N(CC(=O)N2CCN(C(=O)c3ccco3)CC2)C1=O (stereo not shown) | -52.6%
81 | O=C(Nc1ncccc1O)c1ccc(Cl)c(S(=O)(=O)N2CCCCC2)c1 | -16.1%
82 | OCC1(CCc2ccccc2)CCN(Cc2cnc(N3CCCC3)s2)CC1 | -70.3%
83 | CCN(CC)S(=O)(=O)c1ccc(N2CCCC2)c(NC(=O)c2ccc(OC)cc2OC)c1 | -43%
84 | Cc1ccc(NC(=O)Cn2nnc(-c3ccccc3NC(=O)c3cccs3)n2)cc1 | 21.7%
85 | CCCC(=O)c1ccc(-c2ccccc2)cc1 | -4.95%
86 | Cc1cccc(NC(=O)CCN2CCN(C)CC2)c1.Cl | 6.48%
87 | CCOC(=O)c1c(NC(=O)CSc2nnc(-c3ccccc3C)n2C)sc(C(C)=O)c1C | -63%
88 | CC1CCCC(C)N1CCCNC(=O)c1ccc2c(c1)NC(=O)c1ccccc1S2 (stereo not shown) | 4.54%
89 | CCCCCCn1c(SCCCC)nc2c1c(=O)[nH]c(=O)n2C | 1.97%
90 | CCOC(=O)N1CCN(c2nnc(-c3ccccc3)c3ccccc23)CC1 | -22%
91 | CCOC(=O)c1[nH]c2ccc(F)cc2c1NC(=O)CCN1CCSCC1 | -22%
92 | COc1ccc(OCCn2c(=N)n(CCO)c3ccccc32)cc1.Cl | -24.2%
93 | COc1cccc(CNC(=O)CN(C)S(=O)(=O)c2ccc3c(c2)n(C)c(=O)c(=O)n3C)c1 | 10.3%
94 | CC(NS(=O)(=O)c1ccc(Br)cc1)C(c1cccs1)N1CCN(C)CC1 (stereo not shown) | -53.2%
